Assay results published in PubChem BioAssay (NCI).
About 79,000 compounds went through this panel and 15% of them were active in at least one assay; those are over-represented in the sample as a whole. Calls of active or inactive are those of the source. Cut-off read from the data, not from the text of the source: active = growth inhibition above about 70%; inactive = the rest. Where a SMILES comes first, the peptide text is derived from it. [ ]: non-standard residue; d: D form. The star is where a group is joined. ξ: configuration not given here. Cbz = O=C(OCc1ccccc1)*; ξNva = CCCC(N)C(=O)O

What was measured:
[1] = NCI Yeast Anticancer Drug Screen. Data for the rad50 strain (AID 155);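 note: 0% = growth of vehicle-only cultures of the same strain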; details: S. cerevisiae rad50 strain growth inhibition; at 50.0 µM; hits give high values
Outline: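 Growth of the mutant yeast was measured after compound exposure and referenced to vehicle-treated cultures.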

[2] = NCI Yeast Anticancer Drug Screen. Data for the mec2-1 strain (AID 157); details: S. cerevisiae mec2-1 strain, at 50.0 µM, hits give high values
Outline: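 Using mec2-1 yeast: add compound, measure growth, express inhibition versus vehicle-treated cultures.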

[3] = NCI Yeast Anticancer Drug Screen. Data for the sgs1 mgt1 strain (AID 161);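 note: 0% = growth of cultures given vehicle only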; details: S. cerevisiae sgs1 mgt1 strain, at 50.0 µM, hits give high values
Outline: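 Compounds are added to genetically altered yeast, and growth is compared with cultures given vehicle alone to give percent inhibition.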

[4] = NCI Yeast Anticancer Drug Screen. Data for the cln2 rad14 strain (AID 165);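 note: 0% = growth equal to vehicle treated cultures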; details: S. cerevisiae cln2 rad14 strain, at 50.0 µM, hits give high values
Outline: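 Yeast strain cln2 rad14, bearing defects in cell cycle control and DNA repair, serves as the test system; values reflect growth inhibition compared with vehicle.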

[5] = NCI Yeast Anticancer Drug Screen. Data for the bub3 strain (AID 167); details: S. cerevisiae bub3 mutant strain, at 50.0 µM, hits give high values
Outline: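 Whole-cell yeast assay. The mutant strain was incubated with compounds, and growth inhibition was determined by comparison with vehicle-treated cells.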

[6] = NCI Yeast Anticancer Drug Screen. Data for the mlh1 rad18 strain (AID 175); details: S. cerevisiae mlh1 rad18 strain growth inhibition; at 50.0 µM; hits give high values
Outline: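 Steps: expose repair-defective yeast to compound; measure growth; express inhibition against vehicle-treated controls.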

Measured: growth inhibition

CCCC(NC(=O)CNC(=O)OCc1ccccc1)C(=O)O (stereo not drawn) (Cbz-Gly-[ξNva]-OH)
inactive: [1] 31.6% | [2] 7% | [3] 2.35% | [4] 19.9% | [5] 5.45% | [6] 3.95%

COC(=O)C1CCC(=O)C(Sc2ccccc2)C1 (stereo not drawn)
inactive: [1] 25.1% | [2] -11.9% | [3] 18.4% | [4] 6% | [5] 32.1% | [6] 28.4%

CCOC(=O)CCN(CC1CC=CCC1)c1cc(O)c2c(c1O)C(=O)c1ccccc1C2=O (stereo not drawn)
inactive: [1] -70.6% | [2] -4.75% | [3] -21.5% | [4] -2.55% | [5] 2% | [6] -9.85%

CC(=O)OCC(OC(C)=O)C(OC(C)=O)C(OC(C)=O)C(OC(C)=O)C(C=O)OC(C)=O (stereo not drawn)
inactive: [1] -31.6% | [2] -1.7% | [3] 11.7% | [4] -37.2% | [5] -1.25% | [6] -7.95%

CC(CO)CCNc1ncnc2c1ncn2CCC(=O)OC(C)(C)C (stereo not drawn)
inactive: [1] -27.6% | [2] 16.4% | [3] -21.6% | [4] -20.6% | [5] -1.85% | [6] -9.65%

CS(=O)(=O)c1ccc2c(c1)-c1ccc([N+](=O)[O-])cc1C2=O
inactive: [1] 12.7% | [2] 8.8% | [3] 6.3% | [4] 1.65% | [5] -4% | [6] -0.9%

CN(C)c1ccc2c(c1)Cc1cc(NC(=O)CCC(=O)O)ccc1-2
inactive: [1] 8.7% | [2] 6.4% | [3] 19.4% | [4] -1.6% | [5] 8.85% | [6] 14.3%

Nc1cccnc1NCC(O)c1ccccc1 (stereo not drawn)
inactive: [1] 1.9% | [2] -13.7% | [3] -9.45% | [4] -12.6% | [5] -11.6% | [6] 10.6%

O=C1CCSC(=S)N1c1ccc(F)cc1F
inactive: [1] 18% | [2] 4.65% | [3] 18.4% | [4] 28.9% | [5] 4.7% | [6] -1.15%

COC(=O)C1CCCN1C(=O)c1ccccc1 (stereo not drawn)
inactive: [1] 3.6% | [2] -0.4% | [3] -16.2% | [4] -36.8% | [5] -5% | [6] 11.6%

Cc1cc(Br)c[nH]c1=O
inactive: [1] -4.75% | [2] -7.7% | [3] -3.65% | [4] -20.2% | [5] -29.1% | [6] 5.05%

O=C(O)CCNCCCCNCCC(=O)O
inactive: [1] 6.2% | [2] -11.8% | [3] -23.9% | [4] -1.5% | [5] -22.6% | [6] -22.3%

CC(=O)c1ccccc1NS(=O)(=O)c1ccc2nc(C)n(NS(=O)(=O)c3ccccc3C(C)=O)c(=O)c2c1
inactive: [1] 43.5% | [2] 19.6% | [3] -5.25% | [4] 7.2% | [5] 4.55% | [6] 28.6%

Cc1ccc(NC(=O)COc2ccc(Cl)cc2)c(C)c1
inactive: [1] 2.9% | [2] 11% | [3] 12.8% | [4] 9.45% | [5] 16.2% | [6] 0.75%

C=CCOCn1ccc(N)nc1=O
inactive: [1] -3.3% | [2] -0.55% | [3] 1.8% | [4] 7% | [5] -6.05% | [6] -2.95%

O=C(O)CCc1ccc([N+](=O)[O-])cc1Cl
inactive: [1] 5.8% | [2] 4.95% | [3] 7.3% | [4] -24.6% | [5] -17.4% | [6] -0.4%

O=C(O)C12CCC(CC1=O)C2 (stereo not drawn)
inactive: [1] 5.8% | [2] 4.4% | [3] 11.3% | [4] 13.7% | [5] -2% | [6] 14.1%

CC(=O)N/N=C(\N)c1nc2c(n3nc(C)nc13)CCCC2
inactive: [1] -17.6% | [2] -19% | [3] -1.2% | [4] -18.4% | [5] -5.05% | [6] 5.5%

N#C/C(=C/O)c1ccccc1
inactive: [1] 1.65% | [2] 4.4% | [3] -0.75% | [4] 3.1% | [5] 5.6% | [6] -13.7%

CC(=O)N1C(Nc2nccs2)CCN1c1ccccc1 (stereo not drawn)
inactive: [1] -43.8% | [2] -64.5% | [3] -21% | [4] 3.1% | [5] -6.75% | [6] -34.2%

Nc1ccccc1OCOCOc1ccccc1N
inactive: [1] -11.7% | [2] -17.8% | [3] -7% | [4] -11.4% | [5] -6.3% | [6] -10.3%

Cc1cccc(Cl)c1N=Nc1c(C)nc(N)nc1-c1ccccc1
inactive: [1] 7.1% | [2] 15.8% | [3] 5.8% | [4] -11.5% | [5] 1.1% | [6] 7.8%

CON(C)CCOC(=O)c1ccc([N+](=O)[O-])cc1
inactive: [1] -5.25% | [2] 4.15% | [3] -2.6% | [4] -21.4% | [5] 3.95% | [6] 27.2%

C1CC2CC1CC2C1CO1 (stereo not drawn)
inactive: [1] 3.45% | [2] -6.15% | [3] 4.85% | [4] 0.75% | [5] 0.5% | [6] 4.7%

CC(OS(C)(=O)=O)C(C)OS(C)(=O)=O (stereo not drawn)
inactive: [1] 2.4% | [2] -9.35% | [3] -11.7% | [4] -10.4% | [5] 0.95% | [6] -19.6%

Cc1ccc(O)c(C2C=CCC2)c1 (stereo not drawn)
inactive: [1] 8.6% | [2] -7.25% | [3] 22.8% | [4] 7.5% | [5] -1.35% | [6] 4.2%

COc1ccc2ccccc2c1CN1CCOCCOCCN(Cc2c(OC)ccc3ccccc23)CCOCCOCC1
inactive: [1] -18.1% | [2] -34.5% | [3] -23.4% | [4] -28.1% | [5] 5.75% | [6] -29.4%

O=C(Cc1ccccc1)NS(=O)(=O)c1ccccc1
inactive: [1] 5.15% | [2] -5.8% | [3] -12.3% | [4] 9.15% | [5] -3.95% | [6] 4.2%

O=C(CC(=O)C(=O)CC(=O)OCc1ccccc1)OCc1ccccc1
inactive: [1] 15% | [2] -19.9% | [3] -0.3% | [4] 11.9% | [5] -21.3% | [6] 2.55%

CC1(C)OCC(C2OC3OC(C)(C)OC3C2c2ccccc2)O1 (stereo not drawn)
inactive: [1] -3.55% | [2] -9% | [3] -31.1% | [4] 1.4% | [5] -2.8% | [6] 2.2%

Cc1cc(Cl)c2ccc(Cl)c(C)c2n1
inactive: [1] 6.65% | [2] -8.55% | [3] 3.65% | [4] -11.1% | [5] 5.4% | [6] 0.15%

COc1c(N)c(C)nc(Cl)c1C#N
inactive: [1] -10.1% | [2] 2.95% | [3] -2.7% | [4] -1.05% | [5] -0.75% | [6] 8.9%

CCOC(=O)C12CC(COc3ccc([N+](=O)[O-])cc3)ON1OC(COc1ccc([N+](=O)[O-])cc1)C2 (stereo not drawn)
inactive: [1] 23.9% | [2] 7.8% | [3] 17.2% | [4] 2.4% | [5] -3.85% | [6] 28.1%

Cc1ccc(C(CS(=O)(=O)c2ccc(C)cc2)c2ccccc2)cc1 (stereo not drawn)
inactive: [1] 0.5% | [2] 6.15% | [3] -7.8% | [4] -20.1% | [5] 1.7% | [6] -19.9%

COc1ccc2nc3ccccc3c(NCCCN(C)C)c2c1[N+](=O)[O-]
inactive: [1] -8.1% | [2] -19.6% | [3] 12.9% | [4] -22.2% | [5] -13.3% | [6] -4.7%

COc1cccc([B-]23OCC[N+]2(CNC(=O)c2ccccc2O)CCO3)c1 (stereo not drawn)
inactive: [1] 29.6% | [2] 2.95% | [3] 12.9% | [4] 6.75% | [5] -3.25% | [6] 19.4%

Cc1c([N+](=O)[O-])cc(C(C)(C)C)c(OS(=O)(=O)N(C)C)c1[N+](=O)[O-]
inactive: [1] 34% | [2] 10.4% | [3] 34.5% | [4] 13.1% | [5] 18.1% | [6] 26.6%

CC1=NN(c2cc(Cl)c(S(=O)(=O)O)cc2Cl)C(=O)C1N=Nc1ccc(S(=O)(=O)O)cc1 (stereo not drawn)
inactive: [1] -6.3% | [2] -19.8% | [3] -8% | [4] 2.05% | [5] -5.8% | [6] -0.9%
